Records with an inconclusive call do not appear. Active and inactive are the calls of the source. Calls follow the shape of the dose curve; as a rule, active = well fitted inhibition curve with a large enough effect; inconclusive = small, poorly fitted or top-dose-only effect; inactive = flat fitted curve, though single readings scatter. Non-standard residues stand in square brackets, D forms with d. Residues, ends and D or L forms follow the SMILES beside them. Dolaproine = CO[C@@H]([C@@H]1CCCN1)[C@@H](C)C(=O)O; Dil = CC[C@H](C)[C@H](NC)[C@@H](CC(=O)O)OC; NMeV = CN[C@H](C(=O)O)C(C)C

A short description of the assay: Identification of antibody-drug conjugate (ADC) payloads which are substrates of ATP-binding cassette drug efflux transporters: ABCG2-H460 cell line. As to conditions: H460 MX20 (ABCG2) viability, CellTiter-Glo, 48 h. The source says: Antibody-drug conjugates (ADCs) feature an antibody recognizing a specific protein joined to a potent toxic payload. Numerous antibody-drug conjugates have received FDA approval; however, clinical resistance arises. Resistance mechanisms include decreased expression or mutation of the antibody target, impaired payload release, or increased expression of ATP-binding cassette (ABC) efflux transporters associated with multidrug resistance. We therefore sought to characterize the interaction of ABC multidrug transporters with ADC payloads. We performed a high-throughput screen with 27 common ADC payloads using cells lines expressing ABC transporters P-glycoprotein (P-gp, encoded by ABCB1) or ABCG2 (encoded by ABCG2). Confirmatory assays were also performed using cells transfected to express P-gp, ABCG2, or MRP1 (encoded by ABCC1). Several commonly used ADC payloads were substrates of P-gp, including calicheamicin gamma1, monomethyl auristatin E, DM1, and DM4. All the pyrrolobenzodiazepines tested - SJG136, SGD-1882, SG2057, and SG3199 - were substrates of P-gp, ABCG2, and MRP1. […] These findings highlight the risk of transporter-mediated resistance with certain ADC payloads and underscore the importance of selecting payloads that evade ABC transporter recognition in future ADC development.
HEK-293 cells were transfected with empty vector (pcDNA) or vector containing the human ABCB1 (MDR-19), ABCG2 (R-5), or ABCC1 gene (MRP1) and were maintained in EMEM with 2 mg/mL G418 added to maintain transporter expression. The HeLa derivative KB-3-1 and the P-gp overexpressing KB-8-5-11 subline were maintained in DMEM; KB-8-5-11 additionally received 100 ng/mL colchicine. H460 parental cells were obtained from the Division of Cancer Treatment and Diagnosis Tumor Repository, National Cancer Institute at Frederick, MD and were cultured in RPMI. The ABCG2 expressing subline H460 MX20 was generated by selecting H460 cells in 20 nM mitoxantrone. Media in all cases was supplemented with 10% FBS and 1% penicillin-streptomycin. We explored 27 common ADC payloads, in two orthogonal, paired cell line sets-a drug selected and transfected set for each transporter--to identify substrates of the ABC transporters P-gp and ABCG2. Compounds were sourced from Levena Biopharma (San Diego, CA), Selleck Chem (Houston, TX), ChemieTek (Indianapolis, IN), or Microsource Discovery Systems (Gaylordsville, CT). Screening was performed as previously described. Briefly, cells were plated at a density of 500 cells/well in 1536 well plates with compounds added using a 1536-head pin tool (Kalypsys, San Diego CA). Cells were incubated with cytotoxic drugs and processed with CellTiter Glo reagent (Promega, Madison, WI) to determine viability after 48 hours. P-gp substrates were identified by comparing compound activity between paired sets of low-expressing (sensitive) and over-expressing (resistant) cell lines.
For orientation: In ATP-based viability assays light output follows the ATP content of the culture.
As to `CN(C)CCOc1ccc2[nH]c(C(=O)N3C[C@@H](CCl)c4c3cc(O)c3ccccc43)cc2c1`, the Potency was 0.2 nM (active).
Take `COc1cccc2c1C(=O)c1c(O)c3c(c(O)c1C2=O)C[C@@](O)(C(=O)CO)C[C@@H]3O[C@H]1C[C@H]2[C@H](O[C@@H]3[C@@H](OC)OCCN32)[C@H](C)O1`: the Potency was 0.0598 nM (active).
Next, `CC(C)(C)OC(=O)Nc1ccc2[nH]c(C(=O)N3C[C@@H](CCl)c4c3cc(O)c3ccccc43)cc2c1`: 2.1 nM (active); `CCc1c2c(nc3ccc(O)cc13)-c1cc3c(c(=O)n1C2)COC(=O)[C@]3(O)CC`: 11.9 nM (active); `COc1cc2cc(c1Cl)N(C)C(=O)C[C@H](O)[C@]1(C)O[C@H]1[C@H](C)C1C[C@@](O)(NC(=O)O1)[C@H](OC)/C=C/C=C(\C)C2`: 4750 nM (active).
Then `CCN[C@H]1CO[C@@H](O[C@H]2[C@H](O[C@H]3C#C/C=C\C#C[C@]4(O)CC(=O)C(NC(=O)OC)=C3/C4=C\CSSSC)O[C@H](C)[C@@H](NO[C@H]3C[C@H](O)[C@H](SC(=O)c4c(C)c(I)c(O[C@@H]5O[C@@H](C)[C@H](O)[C@@H](OC)[C@H]5O)c(OC)c4OC)[C@@H](C)O3)[C@@H]2O)C[C@@H]1OC`, with 1.1 nM (active); and `COc1cccc2c1C(=O)c1c(O)c3c(c(O)c1C2=O)C[C@@](O)(C(=O)CO)C[C@@H]3O[C@H]1C[C@H](N)[C@H](O)[C@H](C)O1`, with 377 nM (active).
Next, `CC[C@]1(O)CC2CN(CCc3c([nH]c4ccccc34)[C@@](C(=O)OC)(c3cc4c(cc3OC)N(C)[C@H]3[C@@](O)(C(=O)OC)[C@H](OC(C)=O)[C@]5(CC)C=CCN6CC[C@]43[C@@H]65)C2)C1` (stereo partly specified): 533 nM (active); `COC(=O)c1cc2c3c(cc(O)c2[nH]1)N(C(=O)c1cc2cc(OC)c(OC)c(OC)c2[nH]1)CC3CCl` (stereo unspecified): 0.4 nM (active).
For the compound `CCN(C(C)=O)[C@H]1CO[C@@H](O[C@H]2[C@H](O[C@H]3C#C/C=C\C#C[C@]4(O)CC(=O)C(NC(=O)OC)=C3/C4=C\CSSSC)O[C@H](C)[C@@H](NO[C@H]3C[C@H](O)[C@H](SC(=O)c4c(C)c(I)c(O[C@@H]5O[C@@H](C)[C@H](O)[C@@H](OC)[C@H]5O)c(OC)c4OC)[C@@H](C)O3)[C@@H]2O)C[C@@H]1OC`, the Potency is 7.5 nM (active).
Then `CC[C@H](C)[C@@H]([C@@H](CC(=O)N1CCC[C@H]1[C@H](OC)[C@@H](C)C(=O)N[C@@H](Cc1ccccc1)C(=O)O)OC)N(C)C(=O)[C@@H](NC(=O)[C@@H](NC)C(C)C)C(C)C` (H-[NMeV]V[Dil][Dolaproine]F-OH), with 5330 nM (active).

For the origin of these results see PubChem BioAssay AID2061321 (National Center for Advancing Translational Sciences (NCATS), 2025).
